The values that follow come from PubChem BioAssay (Tox21).

Records with an inconclusive call do not appear. Entries that show only a call come without a potency. Activity calls are given as the source filed them. Calls come from the whole dose curve; as a rule, active = well fitted cell-killing curve with a large enough effect in the repeat runs; inconclusive = weak or mixed curves, or effect the other way; inactive = no such curve, though single readings can be large or run the other way.
Potency is the fitted concentration of half-maximal effect.

This assay is described as follows: qHTS assay to identify small molecule antagonists of the sonic hedgehog signaling (Shh) pathway - cell viability counter screen (AID 1259367). Note: nearly all actives have a fitted effect of over 55% in size. The conditions noted are these: NIH/3T3 Gli1-Luc viability, CellTiter-Fluor, 24 h; series mostly up to 92.4 µM. An excerpt:
National Center for Advancing Translational Sciences [NCATS]
NIH Chemical Genomics Center [NCGC]
U.S. Environmental Protection Agency [EPA]
National Institutes of Environmental Health Sciences [NIEHS]
National Toxicology Program [NTP]
U.S. Food and Drug Administration [FDA]
The sonic hedgehog (Shh) pathway is essential for normal embryonic development. Dysregulation of the Shh pathway can cause severe developmental defects in organs. Therefore chemicals that interfere with the pathway are potential developmental toxicants. A cell line designated 3T3Gli1-Luc (DMB/OARSA/CFSAN/FDA, Laurel, MD), a NIH/3T3 derived clone containing stably integrated Gli1-Luc reporter is used to detect chemical interference of the Shh pathway, by changes in the expression of the firefly Luc gene under the control of the Gli1 transcriptional response element. This cell line was used to screen Tox21 libraries for identifying and prioritizing the potential developmental toxicants that interfere Shh pathway. Conditioned medium-stimulated mode was used to screen for chemicals inhibiting Shh signaling. The cytotoxicity of the compounds was tested in parallel by measuring the cell viability using CellTiter-Fluor assay system (Promega, Madison, WI) in the same wells.
Tox21 Assay Protocol Summary:
3T3 Gli1-Luc cells were dispensed at 2,000 per well in 5uL of culture medium into white solid bottom 1536-well plates (Greiner Bio-One, Monroe, NC) using a Multidrop Combi (Thermo Scientific, Waltham, MA) dispenser. The assay plates were incubated at 37 C and 5% CO2 for 4hr, and then 23nL of compounds dissolved in DMSO and positive control were transferred using a Pintool station (Wako, San Diego, CA). The compound transfer was followed by the addition of 1ul conditioned medium or assay buffer using two separate tips of Flying Reagent Dispenser (FRD, Aurora Discovery, San Diego, CA). The assay plates were incubated at 37C and 5% CO2 for 24hr. For viability read, after 23hr of compound treatment, 1uL of CellTiter-Fluor reagent (Promega Corporation, Madison, WI) was added to each well of the assay plates using Flying Reagent Dispenser (FRD, Aurora Discovery, San Diego, CA) and incubated the assay plates at 37C for 1hr. The fluorescence signal was quantified using a ViewLux plate reader (Perkin Elmer, Shelton, CT).
(In general: Quantitative high-throughput screening tests each substance at several concentrations.)
As for `CCCCC(=O)O[C@]1(C(=O)CO)CC[C@H]2[C@@H]3CCC4=CC(=O)CC[C@]4(C)[C@H]3[C@@H](O)C[C@@]21C`, the Potency entry is “inactive”.
As for `C[Si]1(C)O[Si](C)(C)O[Si](C)(C)O1`, the Potency result was “inactive”.
As to `CCc1c2c(nc3ccc(OC(=O)N4CCC(N5CCCCC5)CC4)cc13)-c1cc3c(c(=O)n1C2)COC(=O)[C@]3(O)CC`, the Potency entry was “inactive”.
Turning to `CCCCC(=O)O[C@]1(C(=O)CO)[C@@H](C)C[C@H]2[C@@H]3CCC4=CC(=O)C=C[C@]4(C)[C@@]3(F)[C@@H](O)C[C@@]21C`, the Potency entry is “inactive”.
Regarding `CCC(Cc1ccccc1)(C(=O)c1ccc(N2CCOCC2)cc1)N(C)C` (stereo not given), the Potency result was “inactive”.
With `CCN(Cc1cccc(S(=O)(=O)O)c1)c1ccc(C(=C2C=CC(=[N+](CC)Cc3cccc(S(=O)(=O)[O-])c3)C=C2)c2ccccc2)cc1`, the Potency entry was “inactive”.
The same measure, in the same setting: as for `CCn1nc(C)c2c1C(=O)NCC(c1ccc(O)cc1)=N2`, the entry is “inactive”; as for `Nc1c(I)cc(I)c(C(=O)N(CCC(=O)O)c2ccccc2)c1I`, “inactive”; as for `O=C(O)Cc1ccc(-c2ccccc2)cc1`, “inactive”.
With `O=C(O)c1ccccc1NCCc1ccccc1`, the Potency entry is “inactive”.
On to `CC1CN(c2cc3c(cc2F)c(=O)c(C(=O)O)cn3-c2ccc(F)cc2F)CCN1` (stereo not given), for which the viability change, negative = cytotoxic is 5.63% [at 8.39 µM] (inactive).
Take `CC(Cl)C(Cl)Cl` (stereo not given): the Potency entry is “inactive”.
In the case of `CNC(=S)NC`, the Potency entry is “inactive”.
Consider `O=C1OCCN1/N=C/c1ccc([N+](=O)[O-])o1`, for which the Potency result is “inactive”.
Turning to `O=C(C(=O)c1ccccc1)c1ccccc1`, the Potency entry was “inactive”.
Same read-out and setting: the entry for `CCOc1cc(N)c(Cl)cc1C(=O)NCC1CN(Cc2ccc(F)cc2)CCO1` (stereo not given) is “inactive”.
In the case of `CCCCCCCCCCOS(=O)(=O)O`, the Potency result was “inactive”.
The same measure, in the same setting: as for `O=C(O)c1cccnc1C(=O)O`, the entry is “inactive”; as for `CC1(C)O[C@@H]2C[C@H]3[C@@H]4CCC5=CC(=O)C=C[C@]5(C)[C@H]4[C@@H](O)C[C@]3(C)[C@]2(C(=O)CO)O1`, “inactive”; as for `Oc1cc(O)c(Cl)cc1Cl`, “inactive”.
Take `O=C(N[C@@H](c1ccccc1)[C@@H]1CCCCN1)c1cccc(C(F)(F)F)c1Cl`: the Potency is 54.5 µM (active).
The same measure, in the same setting: the entry for `O=C(NCCCN1CCOCC1)c1ccc(Cl)cc1` is “inactive”; for `CCOC(=O)/C=C/C(=O)O` it is “inactive”.
Regarding `C[N+]1(C)CCC(=C(c2ccccc2)c2ccccc2)CC1`, the Potency result is “inactive”.
`CCCCC(CC)COC(=O)COc1ccc(Cl)cc1C` (stereo not given): the Potency entry was “inactive”.
As for `C/C=C(\C)C(=O)OCCC(C)CCC=C(C)C` (stereo not given), the Potency entry is “inactive”.
With `CCCCCCCCCCCCCCCCBr`, the viability change, negative = cytotoxic is -2.38% [at 19 µM] (inactive).
In the case of `CCCC1C(CC)=CC(CC)=CN1c1ccccc1` (stereo not given), the Potency result is “inactive”.
With `Cc1ccccc1N1C(=O)c2cc(S(N)(=O)=O)c(Cl)cc2NC1C` (stereo not given), the Potency result is “inactive”.
On the same count and under the same terms, the entry for `CCOC(=O)N1CCC(n2c(=O)[nH]c3cc(Cl)ccc32)CC1` is “inactive”.
As for `CC(=O)CC(c1ccc([N+](=O)[O-])cc1)c1c(O)c2ccccc2oc1=O` (stereo not given), the Potency entry is “inactive”.
Regarding `COC(OC)(C(=O)c1ccccc1)c1ccccc1`, the Potency entry is “inactive”.
For the compound `CC[C@H](NC(=O)c1cc(F)ccc1NS(=O)(=O)c1cccc2cccnc12)c1ccccc1`, the Potency result is “inactive”.
For `c1cnc2c(n1)CCCC2`, the Potency result is “inactive”.
Take `CCCCC(CC)C(=O)OCCOCCOCCOCCOC(=O)C(CC)CCCC` (stereo not given): the Potency result is “inactive”.
In the case of `Cc1cc(OI)c(C(C)C)cc1-c1cc(C(C)C)c(OI)cc1C`, the Potency result is “inactive”.
Regarding `CCOC(=O)OCC`, the Potency entry was “inactive”.
On the same count and under the same terms, as for `CC(N)CN` (stereo not given), the entry is “inactive”; as for `CCCCC(CC)CNCC(CC)CCCC` (stereo not given), “inactive”; as for `C[C@@H]1C[C@H]2[C@@H]3CCC4=CC(=O)C=C[C@]4(C)[C@@]3(F)[C@@H](O)C[C@]2(C)[C@H]1C(=O)CO`, “inactive”.
